Measurements reported in PubChem BioAssay AID1159580 (chemical genetic matrix, 2015).
Where “and” joins values, the source holds several entries; their conditions need not be identical. Equal entries are not always repeated. The campaign covered roughly 5,500 compounds. About 2,000 (36%) were called active. Inconclusive results (about 18%) are left out. Rule as the data show it: active = normalized growth mostly below about 0.91 (no sharp cut-off); inconclusive = no clear call, values can overlap the other calls; inactive = mostly above about 0.92. Some of the results follow.

Test: chemical genetic growth profiling, strain panel (AID 1159580);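 also: tested at 20 µM; growth read once vehicle control cultures reached saturation at 30 °C; 1 = growth at the plate median or of vehicle wells; lower values mean less growth of the strain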
Details: S. cerevisiae deletion strains, growth OD

Measured: normalized growth

CCCN(CCC)C(=O)C(CCC(=O)O)NC(=O)c1ccccc1 (stereo not given)
inactive: locus YAL013W, strain DEP1, hits give low values 0.996 and 1.01 | locus YAL021C, strain ccr4, hits give low values 0.98 | locus YAL026C, strain drs2, hits give low values 0.987 | locus YAL030W, strain snc1, hits give low values 1 | locus YAL040C, strain CLN3, hits give low values 1 | locus YBL061C, strain skt5, hits give low values 0.983 | locus YBR009C, strain hhf1, hits give low values 0.992 | locus YBR021W, strain FUR4, hits give low values 1.01 | locus YBR023C, strain chs3, hits give low values 0.992 | locus YBR171W, strain sec66, hits give low values 0.98 | locus YBR229C, strain ROT2, hits give low values 0.999 | locus YBR231C, strain swc5, hits give low values 0.979 | locus YBR279W, strain paf1, hits give low values 0.979 | locus YCL011C, strain gbp2, hits give low values 0.983 | locus YCL016C, strain dcc1, hits give low values 1.01 | locus YCL029C, strain bik1, hits give low values 0.985 | locus YCL061C, strain MRC1 (second series), hits give low values 1 | locus YCL061C, strain MRC1, hits give low values 0.994 | locus YCL069W, strain vba3, hits give low values 0.996 | locus YCR088W, strain abp1, hits give low values 0.98 | locus YDL005C, strain med2, hits give low values 0.99 | locus YDL035C, strain GPR1, hits give low values 1.02 | locus YDL040C, strain nat1, hits give low values 0.993 | locus YDL074C, strain BRE1, hits give low values 0.987 | locus YDL101C, strain DUN1, hits give low values 0.994 | locus YDL134C, strain PPH21, hits give low values 0.996 | locus YDL185W, strain tfp1, hits give low values 0.958 | locus YDL192W, strain arf1, hits give low values 0.979 | locus YDR001C, strain nth1, hits give low values 0.973 | locus YDR069C, strain doa4, hits give low values 0.993 | locus YDR101C, strain arx1, hits give low values 0.994 | locus YDR137W, strain rgp1, hits give low values 1.02 | locus YDR150W, strain NUM1, hits give low values 0.991 and 0.999 | locus YDR159W, strain sac3, hits give low values 0.935 | locus YDR162C, strain NBP2, hits give low values 1 | locus YDR195W, strain ref2 1.02 | locus YDR297W, strain sur2, hits give low values 0.987 | locus YDR318W, strain mcm21, hits give low values 0.994 | locus YDR334W, strain swr1, hits give low values 0.962 | locus YDR335W, strain msn5, hits give low values 0.981 | locus YDR363W, strain ESC2, hits give low values 1.01 | locus YDR388W, hits give low values 1 | locus YDR392W, strain spt3, hits give low values 0.986 | locus YDR502C, strain sam2, hits give low values 1.01 | locus YEL003W, strain gim4, hits give low values 0.997 | locus YEL037C, strain rad23, hits give low values 0.982 | locus YEL061C, strain CIN8 (second series), hits give low values 0.965 | locus YEL061C, strain CIN8, hits give low values 0.992 | locus YER002W, strain NOP16, hits give low values 0.986 | locus YER015W, strain faa2, hits give low values 0.989 | locus YER016W, strain bim1, hits give low values 0.992 | locus YER110C, hits give low values 0.991 | locus YER111C, strain swi4, hits give low values 0.996 | locus YER155C, strain BEM2 (second series), hits give low values 0.985 | locus YER155C, strain BEM2, hits give low values 1 | locus YER167W, strain BCK2, hits give low values 0.993 | locus YFR010W, strain ubp6, hits give low values 0.982 | locus YGL078C, strain dbp3, hits give low values 0.996 | locus YGL086W, strain mad1, hits give low values 1.01 | locus YGL167C, strain pmr1, hits give low values 0.986 | locus YGL173C, strain kem1, hits give low values 0.982 | locus YGL227W, strain vid30, hits give low values 0.986 | locus YGL240W, strain doc1, hits give low values 0.987 | locus YGL248W, strain PDE1, hits give low values 1.01 | locus YGL253W, strain hxk2, hits give low values 0.982 | locus YGR078C, strain PAC10, hits give low values 0.984 and 1.01 | locus YGR135W, strain pre9, hits give low values 0.989 | locus YGR229C, strain SMI1, hits give low values 1.02 | locus YGR252W, strain gcn5, hits give low values 1.13 | locus YHR013C, strain ard1, hits give low values 1.01 | locus YHR027C, strain rpn1, hits give low values 0.982 | locus YHR030C, strain SLT2, hits give low values 0.992 | locus YHR079C, strain IRE1 (second series), hits give low values 0.991 | locus YHR079C, strain IRE1, hits give low values 0.979 | locus YHR094C, strain hxt1, hits give low values 0.943 | locus YHR129C, strain ARP1, hits give low values 0.998 | locus YHR142W, strain chs7, hits give low values 0.977 | locus YHR200W, strain rpn10, hits give low values 0.989 | locus YIL066C, strain RNR3, hits give low values 0.994 | locus YIL073C, strain SPO22, hits give low values 0.93 | locus YIL125W, strain kgd1, hits give low values 0.985 | locus YIR030C, strain dcg1, hits give low values 0.988 | locus YJL092W, strain hpr5, hits give low values 0.997 | locus YJL095W, strain BCK1 (second series), hits give low values 0.968 | locus YJL095W, strain BCK1, hits give low values 0.968 and 0.993 | locus YJL115W, strain asf1, hits give low values 0.99 | locus YJL129C, strain trk1, hits give low values 0.968 | locus YJL134W, strain LCB3, hits give low values 1 | locus YJL154C, strain vps35, hits give low values 0.962 | locus YJL164C, strain tpk1, hits give low values 1 | locus YJL166W, strain qcr8, hits give low values 0.983 | locus YJL168C, strain set2, hits give low values 0.985 | locus YJL187C, strain SWE1 (second series), hits give low values 0.982 | locus YJR043C, strain POL32, hits give low values 0.985 | locus YJR066W, strain TOR1, hits give low values 0.926
